Assay outcomes deposited in PubChem BioAssay by National Center for Advancing Translational Sciences (NCATS).
The list is not random: actives were taken first. Their share in the collection is about 8%.
Lassa entry inh = blocks Lassa virus binding to or entry into cells. Potency, µM (top dose mostly 37.9 µM), most hits filed as inhibitors. Lassa virus pseudotype entry inhibition, cell reporter. 300,000 tested, 1.2% active. AID 540256; calls by dose curve; tested in HEK293 cells; also: nearly all actives have a fitted effect of over 50% in size
HCMV antiviral = inhibitors of human cytomegalovirus | 410,000 tested, 4.5% active | HFF cells, HCMV-luciferase reporter, 72 h; hits give low values | activity change, negative = inhibition, % at 57.5 µM; in the data active = activity change below about -60%; inconclusive = no clear call, values can overlap the other calls; inactive = above about -39%
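Compounds were evaluated in HFFs infected with an HCMV luciferase reporter virus (MOI 1 PFU/cell). Luciferase in lysates collected 72 h post infection served as the replication measure.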
FMDV inh = foot and mouth disease virus antiviral activity. FMDV antiviral cell-based qHTS. Potency, µM (doses to about 57.9 µM), usual class: inhibitors. 410,000 tested, 1.2% active; calls by dose curve; tested in HEK293T cells; also: read-out not given here; nearly all actives have a fitted effect of over 45% in size
SARS PLP yeast = SARS-CoV PLP inhibition in yeast | S. cerevisiae expressing SARS-CoV PLpro, growth rescue | AID 485353 | Potency, µM (titrated, usually from 32.9 µM), actives largely listed as activators | 330,000 tested, 0.19% active; calls by dose curve; also: nearly all actives have a fitted effect of over 55% in size
HCV inh = inhibitors of hepatitis C virus infection; 340,000 tested, 3.4% active; Huh7.5.1 HCVcc-Cre infection, luciferase reporter, 44 h; Potency, µM (doses to about 41.8 µM), actives largely listed as inhibitors; AID 651820; active = well fitted inhibition curve with a large enough effect; inconclusive = small, poorly fitted or top-dose-only effect, or another doubt; inactive = no such curve, though single readings can be large or run the other way
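Cells seeded at 1,000/well and cultured 4 h, then compounds added followed by HCVcc-Cre virus (~0.5 moi). After 44 h further culture, luciferase substrate was added, plates held 15 min at room temperature, and luminescence read for 15 sec.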
Marburg entry inh = inhibitors of Marburg virus binding or cell entry; Marburg virus pseudotyped entry inhibition, cell reporter; Potency, µM (top dose mostly 37.8 µM), hits mostly inhibitors; 300,000 tested, 1.8% active; AID 540276; calls by dose curve; tested in HEK293 cells
Hits are given with their value; n = inactive; u = inconclusive; x = no result given; ! = not confirmed by another sample; [ ] = remark or other dose.

SMILES	Lassa entry inh	HCMV antiviral	FMDV inh	SARS PLP yeast	HCV inh	Marburg entry inh
Cc1c2cnn(CC(=O)NCc3ccc(F)cc3)c(=O)c2c(C)n1Cc1cccc(Cl)c1	n	n	n	x	x	u
Cc1ccc(NC(=O)c2cc(=O)c3ccccc3o2)cc1S(=O)(=O)N1CCCCC1	n	-68.8	25.1µM	n	u	n
CC1CCc2nc(NC(=O)CN3CCN(Cc4ccc5c(c4)OCO5)CC3)sc2C1 (stereo not drawn)	n	-63	u	n	32µM	u
Cc1ccc(-n2c(SCC(=O)Nc3cccc(S(=O)(=O)NC4=NCCCCC4)c3)nc3ccccc3c2=O)cc1	n	-66	n	n	u	n
COc1ccc(NC(=O)c2cc3ccccc3cc2O)cc1	n	n	n	n	u	1.12µM
CCNC(=S)N/N=C1\CCCCc2ccccc21	n	n	n	n	n	n
CC(=O)c1ccc(-c2ccc3c4c(ccc3c2)OC(CNC(=O)C(C)N2CCOCC2)C4)s1 (stereo not drawn)	x	x	n	x	x	x
COc1ccc(/C=C\C(=O)CC(O)(c2ccccc2)C(F)(F)F)cc1 (stereo not drawn)	u	n	20µM	n	n	n
CN1CCC(Nc2nc(Br)cnc2N)CC1	x	n	x	x	x	x
COc1ccc(C)cc1NC(=O)CC1COc2ccccc2O1 (stereo not drawn)	n	-61	n	n	n	u
C=CCN1CC[C@]23CCCCC2[C@H]1Cc1ccc(O)cc13 (stereo partly drawn)	n	x	x	x	x	7.9µM!
CCN1C/C(=C/c2cccc([N+](=O)[O-])c2)C(=O)/C(=C/c2cccc([N+](=O)[O-])c2)C1	2.82µM	-102.5	3.55µM	n	u	14.6µM
CC(=O)Nc1ccc(NC(=O)c2cc(C3CC3)nc3c2cnn3C(C)C)cc1	u	n	n	n	10µM	n
Cn1cnc(S(=O)(=O)N2CCC(C(=O)Nc3ccc(Cl)c(C(F)(F)F)c3)CC2)c1	n	-76	u	x	x	x
CNC(=O)c1c2c(nc3ccc(Br)cc13)CCCC2	u	n	n	n	25µM	n
CCOC(=O)c1c(Nc2ccc(Cl)cc2)sc(/C=C2\C=Nc3ccccc32)c1O	n	-73.2!	n	n	u	u
O=C(NC1CCCCC1)C(c1cccs1)N(C(=O)c1ccccn1)c1ccccc1 (stereo not drawn)	n	n	n	n	n	n
COc1ccc(C(=O)NNc2ccccc2)cc1	n	n	n	n	n	u
COC(=O)N[C@H](C(C(=O)OC)=C(C)NCc1ccccc1)c1ccco1	x	x	x	x	x	n
COc1ccc(Nc2cc3c(cn2)cc(-c2cccc(F)c2)n3C)cn1	x	n	x	x	x	x
Cc1ccccc1CN1C[C@@H]2C[C@@H](c3cn[nH]c3-c3ccccc3)N3CCC[C@@]23C1=O	u	-66	n	n	13µM	u
COc1ccc(CCC(=O)NCc2nc3cccnc3n2Cc2ccc(OC)cc2)cc1	n	n	n	x	x	x
O=C(Cn1nc(C(F)(F)F)c2c1CCCC2)Nc1ccc(Br)cc1	u	n	u	x	x	x
COc1cc(C2C(C#N)=C(N)N(Nc3ccccc3)C3=C2C(=O)CC(C)(C)C3)ccc1OCc1ccccc1 (stereo not drawn)	u	n	n	n	u	u
CCCCCN1C(C(=O)c2ccccc2)=C(OC(=O)CC)c2ccccc2S1(=O)=O	u	-104.4	n	x	x	u
SMILES	Lassa entry inh	HCMV antiviral	FMDV inh	SARS PLP yeast	HCV inh	Marburg entry inh
CCOP(=O)(c1ccc(N(C)C)cc1)C(O)c1ccccc1F (stereo not drawn)	n	n	n	n	n	n
O=c1c2ccccc2sc2ccc(NCCCN3CCOCC3)cc12	x	n	n	x	n[8.37 µM]	x
O=C(Cn1cc(/C=C\[N+](=O)[O-])c2ccccc21)Nc1ccccc1	u	u	13µM	n	u	u
COc1ccc(Cl)cc1NC(=O)c1c(NCc2cccs2)sc2c1CCCC2	n	n	n	x	x	x
COc1cc(-c2cc(OC)c3c(C)oc(C)c3c(=O)c2)ccc1OC(=O)c1cccc(Cl)c1	n	n	u	x	x	n
CC1=CC[C@@H](C)O[C@@]2(C1)C(=O)Nc1ccccc12	x	x	x	x	x	n
O=c1c2ccccc2sc2c(CO)ccc(NCCN3CCCCC3)c12	u	-97.9	u	x	u	u
CCOc1cc(-c2nc(-c3ccccc3)c(-c3cc([N+](=O)[O-])ccc3C)[nH]2)ccc1O	n	-82.2	u	x	u	u
COc1ccc(Nc2nc(-c3cccc([N+](=O)[O-])c3)nc3ccccc23)c(OC)c1	n	n	n	n	n	u
O=C(Nc1ccccc1N1CCCCC1)c1cccc([N+](=O)[O-])c1	u	n	n	n	u	u
O=C(O)CCCn1cc(NC(=O)COc2ccc(F)cc2F)cn1	n	n	n	n	x	n
COC(=O)[C@H]1[C@H](CO)[C@H]2Cn3c(ccc(Br)c3=O)[C@H]2N1Cc1ccc2c(c1)OCO2	x	n	x	x	x	x
CCC(=NCCc1c(C)[nH]c2ccc(C)cc12)C1=C(O)CC(c2ccccc2)CC1=O (stereo not drawn)	u	-77	n	n	u	u
CC(C)C(=O)N1CCN(c2nc(-c3ccccc3)c3c(c2C#N)CCCC3)CC1	u	u	u	n	6.3µM	u
CCOC(=O)CN1C(=O)[C@]2(O[C@H](COc3ccccc3)CC3=CCCC32)c2c(Br)cccc21 (stereo partly drawn)	u	x	x	x	x	n
Cc1cccnc1Nc1nc(-c2ccc(O)cc2)cs1	n	n	x	n	10µM	u
O=C(CCCSc1ccccc1)Nc1ccc(Cl)c(S(=O)(=O)N2CCOCC2)c1	u	n	25µM	n	u	u
CC1Cn2c(C(=O)NCCc3ccc(Cl)cc3)cc3cccc(c32)S1 (stereo not drawn)	n	n	n	x	x	x
Cc1ccc(NC(=O)CSc2ccccc2)cc1S(=O)(=O)N1CCOCC1	n	n	n	n	n	n
C[C@H]1CC[C@H]2C(=O)N(Cc3ccccc3)C[C@H](O)CN2[C@H]1c1cccc(Br)c1	n	x	x	x	x	n
CCOc1ccc(-n2c(C)cc(C(=O)CCl)c2C)cc1	10µM	-92	28µM	n	u	u
O=C(NC1CCCCCC1)c1c2c(nc3ccccc13)CCN(Cc1ccccc1)C2	n	n	n	n	u	u
CN(C)CCCC1Sc2ccccc2Sc2ccccc21 (stereo not drawn)	u	n	u	x	16µM	u
Cc1cc(=O)c2ccccc2n1Cc1ccccc1	n	-70	u	n	13µM	u
COc1cc(=O)n2c(c1C(=O)N(C)Cc1nonc1C)CCN(Cc1ccccc1F)CC2	x	x	n	x	x	x
Cc1sc(NC(=O)CN2CCOCC2)nc1-c1ccc2c(c1)CCN2S(=O)(=O)c1ccccc1	u	-95.8	x	n	u	13µM
